Data reported in PubChem BioAssay (Tox21).
Records with an inconclusive call do not appear. Activity calls are given as the source filed them. Unless noted, calls follow the shape of the dose curve; as a rule, active = well fitted curve in the direction sought with a large enough effect in the repeat runs; inconclusive = weak or mixed curves; inactive = no such curve, though single readings can be large; an effect the other way counts as inactive or inconclusive.

Columns and labels:
[1] = qHTS assay to identify small molecule agonists of the peroxisome proliferator-activated receptor delta (PPARd) signaling pathway - cell viability counter screen (AID 743211); also: % is scaled to controls: 0 for no effect and ±100 for the full control effect; nearly all actives have a fitted effect of over 55% in size
How it was run: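 PPARd-bla HEK293H cells (3000/well) were pre-incubated 5 h at 37 C, then exposed to compound for 17 h at 37 C. After 2 h with LiveBLAzer substrate, CellTiter-Glo was added to the same wells; luminescence read after 30 min at room temperature.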

[2] = target: Peroxisome proliferator-activated receptor delta (Homo sapiens) (UniProt Q03181); assay: qHTS assay to identify small molecule agonists of the peroxisome proliferator-activated receptor delta (PPARd) signaling pathway (AID 743212; calls by dose curve; also: % is scaled to controls: 0 for no effect and ±100 for the full control effect)
How it was run: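 Cells expressing a UAS-driven beta-lactamase reporter (PPARd-bla HEK293H) were given test compounds after a 5 h settle and kept at 37 C. Reporter activity was then measured as FRET fluorescence using LiveBLAzer B/G substrate.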

[3] = qHTS assay to identify small molecule antagonists of the peroxisome proliferator-activated receptor delta (PPARd) signaling pathway - cell viability counter screen (AID 743213); also: % is scaled to controls: 0 for no effect and ±100 for the full control effect; nearly all actives have a fitted effect of over 50% in size
How it was run: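 Viability counter-screen, qHTS format: PPARd-bla HEK293H, L165041 300 nM final, 17 h compound exposure at 37 C, CellTiter-Glo luminescence after 30 min RT.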

[4] = target: Peroxisome proliferator-activated receptor delta (Homo sapiens) (UniProt Q03181); assay: qHTS assay to identify small molecule antagonists of the peroxisome proliferator-activated receptor delta (PPARd) signaling pathway (AID 743215; active = well fitted inhibition curve with a large enough effect in the signal ratio in the repeat runs, not every such curve was filed as active; the % refers to the signal ratio;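 also: cells stimulated with agonist L165041 at 300 nM final during compound exposure; series mostly up to about 62 µM; % is scaled to controls: 0 for no effect and ±100 for the full control effect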)
How it was run: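 HEK293H GeneBLAzer PPARd UAS-bla reporter cells; cpd + L165041 300 nM final, 17 h 37 C; LiveBLAzer B/G FRET substrate 2 h RT; fluorescence intensity read-out. Antagonist mode.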

[5] = target: Bile acid receptor (Homo sapiens) (UniProt Q96RI1); assay: qHTS assay to identify small molecule antagonists of the farnesoid-X-receptor (FXR) signaling pathway (AID 743217; active = well fitted inhibition curve with a large enough effect in the signal ratio in the repeat runs, not every such curve was filed as active; the % refers to the signal ratio; also: % is scaled to controls: 0 for no effect and ±100 for the full control effect)
How it was run: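 Read-out: beta-lactamase FRET fluorescence (LiveBLAzer B/G substrate, 2 h, room temperature) in GeneBLAzer FXR-UAS-bla HEK 293T cells. Compounds were co-dosed with 50 uM chenodeoxycholic acid (final) and incubated 16 h at 37 °C.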

[6] = qHTS assay to identify small molecule agonists of the farnesoid-X-receptor (FXR) signaling pathway - cell viability counter screen (AID 743218); also: % is scaled to controls: 0 for no effect and ±100 for the full control effect; nearly all actives have a fitted effect of over 45% in size
How it was run: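 Luminescence from CellTiter-Glo, read after 30 min at RT, reports viability of GeneBLAzer FXR-UAS-bla HEK 293T cells treated 16 h with compounds in the wells used for the beta-lactamase reporter.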

[7] = target: Bile acid receptor (Homo sapiens) (UniProt Q96RI1); assay: qHTS assay to identify small molecule agonists of the farnesoid-X-receptor (FXR) signaling pathway (AID 743220; active = well fitted activation curve with a large enough effect in the signal ratio in the repeat runs, not every such curve was filed as active; the % refers to the signal ratio; also: % is scaled to controls: 0 for no effect and ±100 for the full control effect)
How it was run: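 FXR-UAS-bla HEK 293T cells carrying a UAS-driven beta-lactamase reporter were plated for 5 h at 37C/5% CO2, then exposed to DMSO-dissolved Tox21 10K compounds for 16 h at 37C. A LiveBLAzer B/G FRET substrate was loaded for 2 h at room temperature before fluorescence reading.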

[8] = qHTS assay to identify small molecule antagonists of the farnesoid-X-receptor (FXR) signaling pathway - cell viability counter screen (AID 743221; active = well fitted cell-killing curve with a large enough effect in the repeat runs, not every such curve was filed as active; also: % is scaled to controls: 0 for no effect and ±100 for the full control effect; nearly all actives have a fitted effect of over 50% in size)
How it was run: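 GeneBLAzer FXR-UAS-bla HEK 293T cells, compound plus chenodeoxycholic acid (50 uM final), 16 h at 37 C. CellTiter-Glo added to the same wells after the beta-lactamase read; luminescence read after 30 min at room temperature as viability.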

[9] = target: Vitamin D3 receptor (Homo sapiens) (UniProt P11473); assay: qHTS assay to identify small molecule agonists of the vitamin D receptor (VDR) signaling pathway (AID 743222; calls by dose curve; also: % is scaled to controls: 0 for no effect and ±100 for the full control effect)
How it was run: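 Beta-lactamase reporter readout (LiveBLAzer B/G FRET, 2 h RT) in VDR-bla cells after 16 h compound treatment at 37C, 5% CO2; cells pre-incubated 4 h before pin transfer of DMSO solutions.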

[10] = qHTS assay to identify small molecule agonists of the vitamin D receptor (VDR) signaling pathway - cell viability counter screen (AID 743224); also: series mostly up to about 63 µM; % is scaled to controls: 0 for no effect and ±100 for the full control effect; nearly all actives have a fitted effect of over 50% in size
How it was run: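 Cytotoxicity counter screen: VDR-bla cells, 16 h compound exposure at 37C, 5% CO2; CellTiter-Glo luminescence, 30 min RT, same wells as bla read.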

[11] = qHTS assay to identify small molecule antagonists of the vitamin D receptor (VDR) signaling pathway - cell viability counter screen (AID 743225); also: % is scaled to controls: 0 for no effect and ±100 for the full control effect; nearly all actives have a fitted effect of over 50% in size
How it was run: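 VDR-UAS-bla HEK 293T cells were plated and incubated 4 h at 37C, then dosed with compound plus 3 nM (final) 1-alpha,25-dihydroxyvitamin D3 for 16 h. After the 2 h beta-lactamase read, viability in the same wells was read as CellTiter-Glo luminescence after 30 min at room temperature.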

[12] = qHTS assay to identify small molecule agonists of the NFkB signaling pathway (AID 1159509; active = well fitted curve in the direction sought with a large enough effect in the signal ratio in the repeat runs, not every such curve was filed as active; the % refers to the signal ratio)
How it was run: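 Agonist activity was read as beta-lactamase-driven FRET change (460 and 530 nm emission, 405 nm excitation) following 1.5 hr substrate loading at room temperature. Beforehand, ME-180 NFkB-bla reporter cells were treated with compounds for 5 hr at 37 C.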

[13] = qHTS assay to identify small molecule agonists of the NFkB signaling pathway - cell viability counter screen (AID 1159515; calls by dose curve; also: series mostly up to about 61 µM; % is scaled to controls: 0 for no effect and ±100 for the full control effect; nearly all actives have a fitted effect of over 55% in size)
How it was run: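 ME-180 NFkB-bla cells, 2,000/well; overnight attach; compound 5 hr, 37 C/5% CO2; LiveBLAzer substrate 1.5 hr RT; then CellTiter-Glo in same wells, 30 min RT, luminescence read.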

[14] = qHTS assay to identify small molecule agonists of the endoplasmic reticulum stress response signaling pathway (AID 1159516; active = well fitted activation curve with a large enough effect in the signal ratio in the repeat runs, not every such curve was filed as active; the % refers to the signal ratio; also: % is scaled to controls: 0 for no effect and ±100 for the full control effect)
How it was run: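 HeLa ESRE-bla reporter line; cpd 5 h, 37 C/5% CO2; LiveBLAzer B/G FRET substrate 2 h RT; ex 405, em 460/530 nm.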

[15] = qHTS assay to identify small molecule agonists of the endoplasmic reticulum stress response signaling pathway - cell viability counter screen (AID 1159517; calls by dose curve)
How it was run: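 Cpd-treated ESRE-bla HeLa (5 hr, 37 C) → LiveBLAzer 2 hr RT → CellTiter-Glo 30 min RT → luminescence.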

[16] = qHTS assay to identify small molecule antagonists of the retinoid-related orphan receptor gamma (ROR-gamma) signaling pathway - cell viability counter screen (AID 1159520)
How it was run: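 Tet-on ROR gamma CHO cells (1,000/well) were plated 4 hr, given compounds in DMSO for 2 hr at 37 C, then induced with 1 uM final doxycycline for 16 hr. Viability was read as ATP by CellTiter-Glo luminescence after 30 min.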

[17] = qHTS assay to identify small molecule agonists of the AP-1 signaling pathway - cell viability counter screen (AID 1159525; calls by dose curve; also: nearly all actives have a fitted effect of over 55% in size)
How it was run: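 Each titration point was normalised to DMSO and tetra n-octyl ammonium bromide controls. The read was Cell Titer Glo luminescence after 30 min at RT, following 5 h compound exposure of ME-180 AP-1-bla cells at 37 °C.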

[18] = qHTS assay to identify small molecule agonists of the AP-1 signaling pathway (AID 1159526; calls by dose curve; also: % is scaled to controls: 0 for no effect and ±100 for the full control effect)
[19] = target: Vitamin D3 receptor (Homo sapiens) (UniProt P11473); assay: qHTS assay to identify small molecule antagonists of the vitamin D receptor (VDR) signaling pathway (AID 743223; active = well fitted inhibition curve with a large enough effect in the signal ratio in the repeat runs, not every such curve was filed as active; the % refers to the signal ratio; also: % is scaled to controls: 0 for no effect and ±100 for the full control effect)
How it was run: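 VDR-bla cells were treated with compound plus 3 nM final 1alpha,25-dihydroxyvitamin D3 for 16 h at 37C. Beta-lactamase reporter read by B/G FRET substrate fluorescence after 2 h at room temperature. qHTS format.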

[20] = target: Nuclear receptor ROR-gamma (Homo sapiens) (UniProt P51449); assay: qHTS assay to identify small molecule antagonists of the retinoid-related orphan receptor gamma (ROR-gamma) signaling pathway (AID 1159521)
How it was run: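 Tet-on ROR-gamma CHO cells with ROR response element-luciferase reporter; compounds added 2 hr before 1 uM doxycycline induction, then 16 hr at 37 C. Antagonism scored as decreased ONE-Glo luminescence.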

Chain of Peroxisome proliferator-activated receptor delta (Homo sapiens) (Q03181 whole entry, looked up): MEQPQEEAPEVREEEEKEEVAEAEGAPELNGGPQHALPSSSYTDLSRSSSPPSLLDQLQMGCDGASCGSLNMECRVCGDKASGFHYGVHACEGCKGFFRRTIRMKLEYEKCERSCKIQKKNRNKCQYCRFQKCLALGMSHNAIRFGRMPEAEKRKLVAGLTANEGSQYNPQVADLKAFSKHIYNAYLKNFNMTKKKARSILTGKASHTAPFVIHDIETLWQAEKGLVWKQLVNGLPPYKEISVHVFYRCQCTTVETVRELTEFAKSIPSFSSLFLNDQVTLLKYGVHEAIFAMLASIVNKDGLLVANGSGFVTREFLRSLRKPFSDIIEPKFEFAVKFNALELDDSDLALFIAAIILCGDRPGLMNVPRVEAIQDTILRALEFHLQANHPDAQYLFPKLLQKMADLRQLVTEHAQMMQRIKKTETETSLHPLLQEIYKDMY
Chain of Vitamin D3 receptor (Homo sapiens) (P11473 whole entry, looked up): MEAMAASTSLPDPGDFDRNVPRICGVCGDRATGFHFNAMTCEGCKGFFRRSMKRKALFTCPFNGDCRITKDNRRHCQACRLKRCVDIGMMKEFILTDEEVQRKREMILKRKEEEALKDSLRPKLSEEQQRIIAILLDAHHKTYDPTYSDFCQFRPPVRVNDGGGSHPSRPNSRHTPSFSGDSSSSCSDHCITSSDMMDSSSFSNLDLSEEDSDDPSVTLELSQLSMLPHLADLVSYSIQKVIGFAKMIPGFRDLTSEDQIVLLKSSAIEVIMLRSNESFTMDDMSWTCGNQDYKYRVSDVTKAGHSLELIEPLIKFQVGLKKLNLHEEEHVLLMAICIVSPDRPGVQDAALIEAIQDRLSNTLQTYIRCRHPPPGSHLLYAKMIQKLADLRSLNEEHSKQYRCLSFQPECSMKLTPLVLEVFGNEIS
Chain of Bile acid receptor (Homo sapiens) (Q96RI1 whole entry, looked up): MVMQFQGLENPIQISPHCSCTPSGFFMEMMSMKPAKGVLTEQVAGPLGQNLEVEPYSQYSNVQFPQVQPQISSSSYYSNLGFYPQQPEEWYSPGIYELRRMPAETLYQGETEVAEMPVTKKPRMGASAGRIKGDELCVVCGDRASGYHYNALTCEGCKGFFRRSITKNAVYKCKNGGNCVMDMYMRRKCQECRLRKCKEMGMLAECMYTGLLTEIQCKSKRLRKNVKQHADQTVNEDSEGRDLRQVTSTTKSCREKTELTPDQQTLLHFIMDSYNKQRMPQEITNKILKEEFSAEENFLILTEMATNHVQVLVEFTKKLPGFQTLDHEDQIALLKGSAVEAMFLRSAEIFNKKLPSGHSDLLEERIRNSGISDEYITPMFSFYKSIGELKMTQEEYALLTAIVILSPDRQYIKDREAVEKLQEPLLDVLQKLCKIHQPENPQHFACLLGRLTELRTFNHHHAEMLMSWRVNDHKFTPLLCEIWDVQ

CCc1nccnc1C
inactive: outcome [1] | outcome [2] | outcome [3] | outcome [4] | outcome [5] | Potency [6] | outcome [7] | outcome [8] | outcome [9] | outcome [10] | outcome [11] | outcome [12] | outcome [13] | outcome [14] | outcome [15] | outcome [16] | outcome [17] | outcome [18]

CC(Cl)COP(=O)(OCC(C)Cl)OCC(C)Cl (configuration not stated)
inactive: outcome [1] | outcome [2] | outcome [3] | outcome [4] | Potency [6] | outcome [8] | outcome [9] | outcome [19] | outcome [10] | outcome [11] | outcome [12] | outcome [13] | outcome [14] | outcome [15] | outcome [16] | outcome [20] | outcome [18]

Nc1cc(Cl)cc(S(=O)(=O)O)c1O
inactive: outcome [1] | outcome [3] | Potency [6] | outcome [8] | outcome [19] | outcome [10] | outcome [12] | outcome [13] | outcome [14] | outcome [15] | outcome [16] | outcome [20] | outcome [17] | outcome [18]

CCCCCCCCCCCCCCCCI
inactive: outcome [2] | outcome [3] | outcome [4] | outcome [5] | Potency [6] | outcome [7] | outcome [8] | outcome [9] | outcome [19] | outcome [10] | outcome [11] | outcome [12] | outcome [13] | outcome [14] | outcome [15] | activity, negative = cytotoxicity [16] -0.188% [at 19 µM] | activity change, negative = inhibition [20] 2.8% [at 19 µM] | viability change, negative = cytotoxic [17] -11.4% [at 15.8 µM] | activation [18] -9.43% [at 15.8 µM]

Cc1ccccc1OCC1CO1 (configuration not stated)
inactive: outcome [1] | outcome [2] | outcome [3] | outcome [4] | outcome [5] | Potency [6] | outcome [7] | outcome [8] | outcome [9] | outcome [10] | outcome [11] | outcome [12] | outcome [13] | outcome [14] | outcome [15] | outcome [16] | outcome [17] | outcome [18]

Cc1cc(C)cc([N+](=O)[O-])c1
inactive: outcome [1] | outcome [2] | outcome [4] | outcome [5] | Potency [6] | outcome [7] | outcome [8] | outcome [9] | outcome [19] | outcome [10] | outcome [11] | outcome [12] | outcome [13] | outcome [14] | outcome [15] | outcome [16] | outcome [20] | outcome [18]

CC(=O)Nc1ncc([N+](=O)[O-])s1
inactive: outcome [1] | outcome [2] | outcome [5] | Potency [6] | outcome [7] | outcome [8] | outcome [9] | outcome [10] | outcome [11] | outcome [12] | outcome [13] | outcome [14] | outcome [15] | outcome [16] | outcome [20] | outcome [18]

O=C(O)/C=C/c1ccccc1
inactive: outcome [1] | outcome [2] | outcome [3] | outcome [5] | Potency [6] | outcome [7] | outcome [8] | outcome [9] | outcome [19] | outcome [10] | outcome [11] | outcome [12] | outcome [13] | outcome [14] | outcome [15] | outcome [16] | outcome [20] | outcome [18]

FC(F)(F)c1ccc(Cl)cc1Cl
inactive: outcome [1] | outcome [3] | Potency [6] | outcome [8] | outcome [9] | outcome [19] | outcome [10] | outcome [11] | outcome [12] | outcome [13] | outcome [14] | outcome [15] | outcome [16] | outcome [20] | outcome [17] | outcome [18]

CC(C)CCCCCCOC(=O)C1CCCCC1C(=O)OCCCCCCC(C)C (configuration not stated)
inactive: outcome [1] | outcome [2] | outcome [3] | outcome [5] | Potency [6] | outcome [7] | outcome [8] | outcome [9] | outcome [19] | outcome [10] | outcome [11] | outcome [12] | outcome [13] | outcome [14] | outcome [15] | outcome [16] | outcome [20] | outcome [17] | outcome [18]

C[Si]1(C)N[Si](C)(C)N[Si](C)(C)N1
inactive: outcome [3] | Potency [6] | outcome [8] | outcome [10] | outcome [11] | outcome [12] | outcome [13] | outcome [14] | outcome [15] | outcome [16] | outcome [20] | outcome [17] | outcome [18]

O=S1(=O)CCCC1
inactive: outcome [1] | outcome [3] | outcome [5] | Potency [6] | outcome [7] | outcome [8] | outcome [9] | outcome [19] | outcome [10] | outcome [11] | outcome [12] | outcome [13] | outcome [14] | outcome [15] | outcome [16] | outcome [20] | outcome [17] | outcome [18]

COc1cc2c3cc1Oc1cc(ccc1O)C[C@@H]1c4c(cc(OC)c(O)c4Oc4ccc(cc4)C[C@@H]3N(C)CC2)CC[N+]1(C)C
inactive: outcome [1] | outcome [2] | outcome [3] | outcome [4] | outcome [7] | outcome [8] | outcome [9] | outcome [19] | outcome [10] | outcome [11] | outcome [12] | outcome [13] | outcome [14] | outcome [15] | outcome [16] | outcome [20] | outcome [18]

CC(C)(c1ccc(Oc2ccc3c(c2)C(=O)OC3=O)cc1)c1ccc(Oc2ccc3c(c2)C(=O)OC3=O)cc1
inactive: outcome [1] | outcome [3] | outcome [4] | Potency [6] | outcome [8] | outcome [9] | outcome [10] | outcome [11] | outcome [12] | outcome [13] | outcome [14] | outcome [15] | outcome [16] | outcome [20] | outcome [17] | outcome [18]

Cc1ccc(C(=O)C(=O)O)cc1C
inactive: outcome [1] | outcome [2] | outcome [3] | outcome [4] | Potency [6] | outcome [8] | outcome [9] | outcome [19] | outcome [10] | outcome [11] | outcome [12] | outcome [13] | outcome [14] | outcome [15] | outcome [16] | outcome [17] | outcome [18]

CC(C)COC(=O)CCCCC(=O)OCC(C)C
inactive: outcome [2] | outcome [3] | outcome [4] | outcome [5] | Potency [6] | outcome [7] | outcome [8] | outcome [9] | outcome [10] | outcome [11] | outcome [12] | outcome [13] | outcome [14] | outcome [15] | outcome [16] | outcome [20] | outcome [17] | outcome [18]

CO[Si](CCCS)(OC)OC
inactive: outcome [1] | outcome [2] | outcome [3] | outcome [5] | Potency [6] | outcome [7] | outcome [10] | outcome [11] | outcome [12] | outcome [13] | outcome [14] | outcome [15] | outcome [16] | outcome [17] | outcome [18]
